# Source: PubChem (several laboratories)
# In the library only some 32% were active in any assay of this set; here they are far more common.
# CYP2C9 act: CYP2C9 (human) activation | P11712 | recombinant CYP2C9, luciferin-H conversion, luminescence; hits give high values; factor 1 = untreated enzyme, 0 = blocked | activation factor at 5 µM | hit rate 1.4% among 96,000 | AID 1024;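 active = activation factor of 2 or more for CYP2C9 at a 5 µM dose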;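 note: 0 = sulfaphenazole-blocked wells and 1 = vehicle-only wells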
# CYP2C9 inh: human CYP2C9 inhibition; P11712; CYP2C9 Supersomes, luciferin-H conversion, luminescence; inhibition, % at 5 µM; hit rate 20% among 96,000; AID 777;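 active = blocking of liver enzyme CYP2C9 beyond about 50% at 5 µM, limit read from the data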
# CYP2C19 inh: inhibitors of human CYP2C19. P33261. CYP2C19 Supersomes, luciferin-H EGE luminescence, 30 min. inhibition, % at 5 µM. hit rate 21% among 96,000. AID 778;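 active = CYP2C19 inhibition above a set limit at 5 µM in the primary screen, cut at about 50% in these data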;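 note: plate controls were negative control wells for no effect and 2.5 mM tranylcypromine positive control for full effect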
# Target sequence (P33261 whole entry, looked up): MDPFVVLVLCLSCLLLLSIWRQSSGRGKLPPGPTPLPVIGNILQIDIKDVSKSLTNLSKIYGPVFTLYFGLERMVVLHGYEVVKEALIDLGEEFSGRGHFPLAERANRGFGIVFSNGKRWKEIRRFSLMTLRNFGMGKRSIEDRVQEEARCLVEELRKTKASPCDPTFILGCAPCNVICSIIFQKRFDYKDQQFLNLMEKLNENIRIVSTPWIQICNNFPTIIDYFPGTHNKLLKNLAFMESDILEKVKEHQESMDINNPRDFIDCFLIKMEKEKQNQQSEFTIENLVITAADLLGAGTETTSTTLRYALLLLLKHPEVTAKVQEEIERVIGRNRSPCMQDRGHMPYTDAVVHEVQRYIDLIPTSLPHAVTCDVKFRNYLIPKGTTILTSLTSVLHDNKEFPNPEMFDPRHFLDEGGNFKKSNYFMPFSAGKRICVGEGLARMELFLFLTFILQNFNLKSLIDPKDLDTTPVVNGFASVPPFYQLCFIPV
# CYP2C19 activ: cytochrome P450 2C19 (human) activation. P33261. recombinant CYP2C19, luciferin-H EGE luminescence; hits give high values; 0 = fully inhibited enzyme, 1 = untreated enzyme. activation factor at 5 µM. 96,000 tested, under 10 active. AID 1025;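 active = activation factor of at least 2 at 5 µM in the primary screen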;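 note: 0 = wells with 2.5 mM tranylcypromine and 1 = vehicle-only wells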
# PostGolgi ctrl: yeast control strain growth, post-Golgi counter-screen; efflux-deficient yeast background strain, growth absorbance A615, 16 h; inhibition, % at 10 µM; hit rate 5% among 98,000
# PostGolgi yeast: growth inhibition of a yeast mutant, post-Golgi transport screen; post-Golgi transport phenotypic cell assay; inhibition, % at 10 µM; hit rate 0.9% among 98,000;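 note: yeast cells grown in 1536-well plates; yeast grown about 18 h at 30C before absorbance read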
# Active calls of the source: *; · = not tested or not shown. Cut-off read from the data, not from the text of the source, unless noted: active = inhibition above about 30%; inactive = the rest.
SMILES,CYP2C9 act,CYP2C9 inh,CYP2C19 inh,CYP2C19 activ,PostGolgi ctrl,PostGolgi yeast
Cc1c(NC(=O)COC(=O)C(c2ccc(Cl)cc2)C(C)C)c(=O)n(-c2ccccc2)n1C (stereo not given),0.4,58*,31,0.7,-1,-1
O=C(NCCc1ccccc1F)[C@@H]1CSC2c3ccccc3C(=O)N21 (stereo not given in full),0.7,30,14,0.9,2,-9
COC(=O)CCN(c1ccccc1)S(=O)(=O)c1ccc(OC)cc1,1,-4,49,0.5,2,3
COc1ccc(C(C(=O)NC(C)(C)C)N(Cc2ccco2)C(=O)CCC(=O)Nc2cc(C)on2)cc1 (stereo not given),0.3,69*,38,0.6,18,0
CCn1c(C(=O)N2CCC(Cc3ccccc3)CC2)cc2sccc21,0.4,58*,59*,0.4,18,-1
Cc1ccc(SC(C)C(=O)Nc2c(C)n(C)n(-c3ccccc3)c2=O)cc1 (stereo not given),0.9,7,17,0.8,-1,4
CCN(CC)S(=O)(=O)c1ccc(C(=O)OCC(=O)N2CCN(C(=O)c3ccco3)CC2)cc1,0,96*,15,0.8,3,-3
O=C(OCCN1CCCC1=O)c1cncc(Br)c1,1.1,-7,0,1,2,4
Cc1c(NC(=O)CSc2nnc(C(C)Oc3ccc(Cl)cc3)n2-c2ccccc2)c(=O)n(-c2ccccc2)n1C (stereo not given),0.6,43,12,0.9,32*,3
Cc1cc(NCCCn2ccnc2)n2nc(-c3ccc(F)cc3)cc2n1,0,98*,97*,0,23,0
CC1(C)NC(=O)N(CCCCOc2ccc(Br)cc2Cl)C1=O,0.3,66*,99*,0,25,2
CC(NC(=O)CN1CCN(c2ncccn2)CC1)c1ccc(F)cc1 (stereo not given),0.1,92*,39,0.6,0,-4
CCCS(=O)(=O)N1CCN(C(=O)c2ccc(-c3ccccc3)cc2)CC1,0.8,19,21,0.8,8,3
OCCNc1nc(OCC(F)(F)F)nc(N2CCN(C34CC5CC(CC(C5)C3)C4)CC2)n1,0.8,23,-7,1.1,27,-3
CSCC[C@H](NC(=O)OC(C)(C)C)C(=O)N1CCC(C(=O)N[C@@H](C)C(=O)O)CC1,1,-1,4,1,-3,8
CN(CC(=O)NCc1ccncc1)S(=O)(=O)c1ccc(F)cc1,0.2,82*,91*,0.1,0,23
Cn1cc([N+](=O)[O-])c(C(=O)N/N=C/c2ccccc2)n1,0.9,11,13,0.9,-1,-4
Nn1c(COc2cccc(Br)c2)nnc1SCC(=O)N1CCc2ccccc2C1,1,4,52*,0.5,-2,-9
CCCCn1c(SCC(=O)c2cc(OC)ccc2OC)nc2cc(S(N)(=O)=O)ccc21,0.8,19,11,0.9,-14,-14
O=C(NCc1ccccc1)NC1(C(=O)N2CCN(c3ccccc3)CC2)CCCCC1,0.7,33,57*,0.4,2,2
Clc1ccc(Cl)c(-c2nn3c(COc4ccccc4)nnc3s2)c1,0.5,50*,29,0.7,-2,-2
COc1ccccc1Cn1nnc2c(=O)[nH]c(C3CCN(C(=O)c4ccccc4Cl)CC3)nc21,0.1,94*,75*,0.2,1,2
COc1ccc(Cc2nc(-c3ccc(-n4cccc4)cc3)no2)cc1OC,0.9,14,-9,1.1,8,-4
COc1cccc(/C(C#N)=C/c2c(-c3ccc(Cl)cc3)nc3c(C)cccn23)c1,0.3,70*,55*,0.4,49*,7
O=C(Cc1n[nH]c(=O)[nH]c1=O)N/N=C/c1ccccc1O,0.9,6,-2,1,11,-4
SMILES,CYP2C9 act,CYP2C9 inh,CYP2C19 inh,CYP2C19 activ,PostGolgi ctrl,PostGolgi yeast
Cc1ccnc(NC(=O)c2cc(S(=O)(=O)N3CCCCC3)ccc2Cl)c1,0.1,88*,39,0.6,12,-1
O=C(NCC1CCCO1)C1CCN(S(=O)(=O)c2cccc3cccnc23)CC1 (stereo not given),1.6,-62,-4,1,7,-11
CCCC1(C(=O)O)NC(c2ccc(OC)cc2O)C2C(=O)N(c3ccc(OC)cc3)C(=O)C21 (stereo not given),1,-4,1,1,-6,29
Cc1ccccc1S(=O)(=O)NC1OC(=O)C(Cl)=C1Cl (stereo not given),1.1,-10,-21,1.2,11,-3
COC(=O)c1ccccc1NC(=O)CSc1nc(O)cc(=O)n1C1CCCC1,0.3,74*,28,0.7,7,-5
C=CCn1c(SCCC(=O)O)nc2c1c(=O)n(C)c(=O)n2C,1,-2,3,1,1,13
CCn1c(=O)c(C(=O)NCc2ccc(OC)c(OC)c2)c(O)c2ccccc21,0,95*,40,0.6,13,-3
COc1ccc(OC)c(NC(=O)C2C3CCC(O3)C2C(=O)O)c1 (stereo not given),1,3,2,1,13,7
COc1ccc2c(c1)CC/C(=C\c1ccc(OC)c(Cn3cccn3)c1)C2=O,0.1,91*,97*,0,25,1
COc1ccc(S(=O)(=O)N2CCN(S(=O)(=O)c3ccc4c(c3)OCCO4)CC2)cc1,1,4,2,1,2,9
CC(NC(=O)c1ccco1)C(=O)OCc1cccc(Cl)c1 (stereo not given),1,4,45,0.5,-5,-11
Cn1nnc2cc(C(=O)Nc3cccnc3)ccc21,1,-3,10,0.9,-7,39*
O=C(NCc1ccccc1)N1CCN(c2ccccc2F)CC1,0.9,14,62*,0.4,31*,4
O=C(CSc1nc2ccccc2o1)Nc1ccc(N2CCOCC2)c(Cl)c1,0.1,89*,73*,0.3,1,-6
CCN(CC)S(=O)(=O)c1ccc(NC(=O)c2ccccn2)cc1,0.5,49,28,0.7,3,4
CN(C)C(=O)CSc1nnc(CCNC(=O)OC(C)(C)C)o1,1.1,-6,11,0.9,15,13
c1ccc(CCNc2nnnn2-c2ccccc2)cc1,0.8,21,58*,0.4,10,11
CC1C/C(=N/N=C2/NC(=O)CS2)CC(C)(C)C1 (stereo not given),1.1,-7,-7,1.1,34*,3
COc1cc2c(cc1OC)C(c1cccc(OC)c1OC)CC(=O)N2 (stereo not given),0.7,32,18,0.8,1,5
N#Cc1cc(-c2ccccc2)nnc1Sc1ccccc1,0.9,8,-13,1.1,3,4
COc1cccc(CNCC(=O)N2C(C)CCCC2C)c1 (stereo not given),0.9,12,49,0.5,14,6
Cc1cc(OCCSc2nnc(-c3cccs3)n2C)ccc1Cl,0.6,40,62*,0.4,21,8
CCn1c(-c2ccccc2O)n[nH]c1=S,1,4,35,0.6,9,-10
CCC(C)C(=O)Nc1nc(C)c(-c2csc(Nc3cc(OC)ccc3OC)n2)s1 (stereo not given),0.3,75*,21,0.8,16,-1
CN1CC(c2ccc(Cl)c(Cl)c2)[C@@]2(COc3ccccc3C2=O)[C@@]12C(=O)Nc1ccccc12 (stereo not given in full),0.2,77*,-2,1,22,5
